# Assay results reported in PubChem BioAssay (Tox21).
# Several values for one entry are separate records, joined by “and”; a condition that tells them apart may be missing. Identical values can stand only once. Activity calls are given as the source filed them. Where a call stands in place of a potency, no number is given. Unless noted, calls follow the shape of the dose curve; as a rule, active = well fitted curve in the direction sought with a large enough effect in the repeat runs; inconclusive = weak or mixed curves; inactive = no such curve, though single readings can be large; an effect the other way counts as inactive or inconclusive.
# Legend:
# [1] = test system: thyroid hormone receptor (rat, GH3 cells); experiment: qHTS assay to identify small molecule agonists of the thyroid receptor (TR) signaling pathway (AID 743066; calls by dose curve)
# Aromatase (Homo sapiens) = Aromatase (Homo sapiens) (UniProt P11511); experiment: qHTS assay to identify aromatase inhibitors (AID 743083); also: nearly all actives have a fitted effect of over 55% in size; also: potency is read from the fitted curve at half-maximal effect
# Sequence of Aromatase (Homo sapiens) (P11511 whole entry, looked up): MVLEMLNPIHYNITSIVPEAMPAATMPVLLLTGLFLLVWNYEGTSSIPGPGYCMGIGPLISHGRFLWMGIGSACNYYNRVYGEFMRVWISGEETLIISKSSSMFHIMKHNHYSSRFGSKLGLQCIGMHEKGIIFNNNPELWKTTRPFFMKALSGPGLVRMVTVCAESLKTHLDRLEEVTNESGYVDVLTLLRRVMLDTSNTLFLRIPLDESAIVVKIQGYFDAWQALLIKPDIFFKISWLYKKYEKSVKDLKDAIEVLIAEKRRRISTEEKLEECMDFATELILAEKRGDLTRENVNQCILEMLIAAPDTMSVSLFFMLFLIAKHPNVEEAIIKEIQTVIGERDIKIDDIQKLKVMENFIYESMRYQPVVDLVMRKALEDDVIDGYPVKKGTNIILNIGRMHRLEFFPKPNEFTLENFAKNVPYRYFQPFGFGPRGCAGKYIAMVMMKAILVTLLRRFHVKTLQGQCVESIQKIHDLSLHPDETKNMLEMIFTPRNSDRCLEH
# [2] = qHTS assay for identifying genotoxic compounds that show differential cytotoxicity against isogenic chicken DT40 cell lines with known DNA damage response pathways - wild type cell line (AID 743012); also: nearly all actives have a fitted effect of over 60% in size; also: potency is read from the fitted curve at half-maximal effect
# In short: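 Viability by ATP luminescence (CellTiter-Glo, 30 min RT) after 40 h compound treatment at 37 C/5% CO2, using 300 parental DNA repair-proficient DT40 cells per well.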
# [3] = qHTS assay for identifying genotoxic compounds that show differential cytotoxicity against isogenic chicken DT40 cell lines with known DNA damage response pathways - Rad54/Ku70 mutant cell line (AID 743015); also: nearly all actives have a fitted effect of over 60% in size; also: potency is read from the fitted curve at half-maximal effect
# [4] = target: Androgen receptor (Homo sapiens) (UniProt P10275); experiment: qHTS assay to identify small molecule antagonists of the androgen receptor (AR) signaling pathway (AID 743035; active = well fitted inhibition curve with a large enough effect in the signal ratio in the repeat runs, not every such curve was filed as active; inconclusive = weak or mixed curves, or effect the other way; inactive = no such curve, though single readings can be large or run the other way; the % refers to the signal ratio; also: potency is read from the fitted curve at half-maximal effect)
# Sequence of Androgen receptor (Homo sapiens) (P10275 whole entry, looked up): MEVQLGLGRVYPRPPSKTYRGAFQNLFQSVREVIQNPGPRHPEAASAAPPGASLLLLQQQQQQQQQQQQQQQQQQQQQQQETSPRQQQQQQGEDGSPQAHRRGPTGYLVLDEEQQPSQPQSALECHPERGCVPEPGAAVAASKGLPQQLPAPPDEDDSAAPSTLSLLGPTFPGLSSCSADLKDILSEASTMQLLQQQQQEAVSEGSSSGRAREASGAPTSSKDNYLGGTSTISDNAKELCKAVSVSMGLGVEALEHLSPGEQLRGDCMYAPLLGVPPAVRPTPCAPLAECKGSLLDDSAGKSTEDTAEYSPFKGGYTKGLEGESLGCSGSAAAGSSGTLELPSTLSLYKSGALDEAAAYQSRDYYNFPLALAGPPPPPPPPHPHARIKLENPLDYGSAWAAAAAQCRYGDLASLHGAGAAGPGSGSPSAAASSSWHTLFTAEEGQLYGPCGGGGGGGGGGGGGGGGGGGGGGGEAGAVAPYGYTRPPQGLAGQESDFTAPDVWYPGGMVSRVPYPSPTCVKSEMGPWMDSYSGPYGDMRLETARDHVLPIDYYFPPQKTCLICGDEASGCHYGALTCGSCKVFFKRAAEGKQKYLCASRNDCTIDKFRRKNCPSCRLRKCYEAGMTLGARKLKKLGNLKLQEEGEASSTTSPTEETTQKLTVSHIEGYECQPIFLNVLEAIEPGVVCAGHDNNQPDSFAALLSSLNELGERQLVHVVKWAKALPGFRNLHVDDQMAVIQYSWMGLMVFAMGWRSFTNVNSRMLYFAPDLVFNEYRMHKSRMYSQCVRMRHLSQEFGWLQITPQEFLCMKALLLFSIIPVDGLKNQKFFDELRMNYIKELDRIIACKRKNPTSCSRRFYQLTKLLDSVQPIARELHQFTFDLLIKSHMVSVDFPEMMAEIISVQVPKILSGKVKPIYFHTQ
# In short: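 Antagonist mode: AR-bla HEK293 cells co-treated with test compounds and agonist R1881 for 16 h at 37C, 5% CO2. Beta-lactamase activity read as FRET fluorescence after 2 h room-temperature substrate loading.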
# [5] = target: Androgen receptor (Homo sapiens) (UniProt P10275); experiment: qHTS assay to identify small molecule agonists of the androgen receptor (AR) signaling pathway (AID 743036; active = well fitted activation curve with a large enough effect in the signal ratio in the repeat runs, with a control signal flat, not every such curve was filed as active; inconclusive = weak or mixed curves, or effect the other way; inactive = no such curve, though single readings can be large or run the other way; the % refers to the signal ratio)
# In short: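 Reporter line: GeneBLAzer AR-UAS-bla-GripTite (HEK293). Steps: plate cells, 4 h rest, add compounds, 16 h at 37C, add LiveBLAzer B/G substrate, 2 h at RT, read fluorescence.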
# [6] = target: Androgen receptor (Homo sapiens) (UniProt P10275); experiment: qHTS assay to identify small molecule agonists of the androgen receptor (AR) signaling pathway using the MDA cell line (AID 743040; also: nearly all actives have a fitted effect of over 20% in size)
# In short: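 Testing was done with the MDA-kb2 AR-luc line, a human breast carcinoma stably transfected with MMTV-luciferase containing AR and GR response elements. Cells were exposed 16 h at 37C before ONE-Glo luminescence detection.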
# [7] = target: Androgen receptor (Homo sapiens) (UniProt P10275); experiment: qHTS assay to identify small molecule antagonists of the androgen receptor (AR) signaling pathway using the MDA cell line (AID 743042; also: nearly all actives have a fitted effect of over 55% in size; also: potency is read from the fitted curve at half-maximal effect)
# In short: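 MDA-kb2 breast carcinoma cells carrying MMTV-luciferase (AR/GR responsive) were co-treated with compounds and the agonist R1881 for 16 h at 37C. Inhibition read as ONE-Glo luminescence; CellTiter-Fluor fluorescence measured in parallel for cytotoxicity.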
# [8] = qHTS assay to identify small molecule antagonists of the thyroid receptor (TR) signaling pathway (AID 743065); also: nearly all actives have a fitted effect of over 55% in size; also: potency is read from the fitted curve at half-maximal effect
# In short: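 GH3.TRE-Luc rat pituitary cells (two TREs driving luciferase) were dosed with compound, then stimulated with 1 nM T3 (final) for 23.5 h at 37 C. ONE-Glo luminescence was the read-out, with CellTiter-Fluor fluorescence as the cytotoxicity counter-screen.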
# [9] = target: Estrogen receptor (Homo sapiens) (UniProt P03372); experiment: qHTS assay to identify small molecule antagonists of the estrogen receptor alpha (ER-alpha) signaling pathway (AID 743069; active = well fitted curve in the direction sought with a large enough effect in the signal ratio in the repeat runs, not every such curve was filed as active; inconclusive = weak or mixed curves, or effect the other way; inactive = no such curve, though single readings can be large or run the other way; the % refers to the signal ratio; also: potency is read from the fitted curve at half-maximal effect)
# Sequence of Estrogen receptor (Homo sapiens) (P03372 whole entry, looked up): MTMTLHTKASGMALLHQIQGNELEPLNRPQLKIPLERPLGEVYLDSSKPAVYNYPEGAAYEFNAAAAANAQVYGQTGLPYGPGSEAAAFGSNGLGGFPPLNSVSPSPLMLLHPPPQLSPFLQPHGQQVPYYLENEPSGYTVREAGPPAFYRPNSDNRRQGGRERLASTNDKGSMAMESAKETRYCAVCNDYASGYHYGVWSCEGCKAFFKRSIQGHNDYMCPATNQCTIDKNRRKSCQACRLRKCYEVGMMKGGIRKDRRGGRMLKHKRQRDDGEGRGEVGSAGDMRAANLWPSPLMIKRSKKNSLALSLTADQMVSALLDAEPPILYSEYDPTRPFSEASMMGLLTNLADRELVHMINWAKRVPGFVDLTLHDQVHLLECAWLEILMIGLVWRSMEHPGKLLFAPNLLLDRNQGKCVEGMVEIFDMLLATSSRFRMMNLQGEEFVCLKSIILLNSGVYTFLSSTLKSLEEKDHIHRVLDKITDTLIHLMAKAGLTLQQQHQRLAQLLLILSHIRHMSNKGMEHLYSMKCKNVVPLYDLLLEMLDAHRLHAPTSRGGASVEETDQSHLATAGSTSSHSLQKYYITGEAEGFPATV
# In short: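 In this cell-based reporter format, GripTite HEK293 cells harbouring ER-alpha-UAS-bla were grown overnight with 2% charcoal-stripped FBS, dosed with DMSO-dissolved compounds, then challenged with 17beta-estradiol. After 18 hr at 37C, beta-lactamase activity was detected by FRET fluorescence.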
# [10] = qHTS assay to identify small molecule antagonists of the estrogen receptor alpha (ER-alpha) signaling pathway - cell viability counter screen (AID 743074; calls by dose curve; also: nearly all actives have a fitted effect of over 45% in size)
# [11] = target: Estrogen receptor (Homo sapiens) (UniProt P03372); experiment: qHTS assay to identify small molecule agonists of the estrogen receptor alpha (ER-alpha) signaling pathway (AID 743075; calls by dose curve)
# [12] = qHTS assay to identify small molecule antagonists of the estrogen receptor alpha (ER-alpha) signaling pathway using the BG1 cell line - cell viability counter screen (AID 743081);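 also: compound given together with 17beta-estradiol as the ER stimulus; series mostly up to about 70 µM; nearly all actives have a fitted effect of over 45% in size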
# [13] = qHTS assay to identify small molecule antagonists of the androgen receptor (AR) signaling pathway - cell viability counter screen (AID 743033; also: nearly all actives have a fitted effect of over 45% in size; also: potency is read from the fitted curve at half-maximal effect)
# [14] = qHTS assay to identify small molecule antagonists of the androgen receptor (AR) signaling pathway using the MDA cell line - cell viability counter screen (AID 743041; also: nearly all actives have a fitted effect of over 45% in size; also: potency is read from the fitted curve at half-maximal effect)
# In short: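 Compound exposure lasted 16 h at 37C in MDA-kb2 AR-luc cells stimulated with R1881. Protease-based CellTiter-Fluor reagent was applied for the final 30 min and fluorescence measured.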
# [15] = qHTS assay to identify small molecule antagonists of the thyroid receptor (TR) signaling pathway - cell viability counter screen (AID 743064); also: nearly all actives have a fitted effect of over 50% in size; also: potency is read from the fitted curve at half-maximal effect
# In short: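 Plate GH3.TRE-Luc cells; incubate 4 h at 37 °C; add compound, then T3 to 1 nM final; incubate 23.5 h; add CellTiter-Fluor; incubate 30 min at 37 °C, 5% CO2; read fluorescence.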
# [16] = target: Estrogen receptor (Homo sapiens) (UniProt P03372); experiment: qHTS assay to identify small molecule agonists of the estrogen receptor alpha (ER-alpha) signaling pathway using the BG1 cell line (AID 743079); also: nearly all actives have a fitted effect of over 20% in size
# [17] = qHTS assay to identify small molecule antagonists of the estrogen receptor alpha (ER-alpha) signaling pathway using the BG1 cell line (AID 743080; calls by dose curve;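 also: BG1 cells stimulated with 17beta-estradiol alongside compound; nearly all actives have a fitted effect of over 25% in size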; also: potency is read from the fitted curve at half-maximal effect)
# In short: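 Seeding, 24 h rest, compound transfer from DMSO, 17beta-estradiol addition, 21.5 h incubation, CellTiter-Fluor (30 min, 37 C), then ONE-Glo (30 min, room temperature): this sequence was run on BG1-Luc-4E2 reporter cells.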
# [18] = qHTS assay for identifying genotoxic compounds that show differential cytotoxicity against isogenic chicken DT40 cell lines with known DNA damage response pathways - Rev3 mutant cell line (AID 743014); also: nearly all actives have a fitted effect of over 55% in size; also: potency is read from the fitted curve at half-maximal effect
compound,measurement,setting,value
CS(=O)(=O)c1ccc([C@@H](CC2CCCC2)C(=O)Nc2cnccn2)cc1Cl,Potency,[1],inactive
same,Potency,Aromatase (Homo sapiens),inactive
C=CCc1cc(S(=O)(=O)c2ccc(O)c(CC=C)c2)ccc1O,Potency,[2],30.6 µM (active)
same,Potency,[3],54.5 µM (active)
same,Potency,[4],38.9 µM (active)
same,Potency,[5],inactive
same,Potency,[6],inactive
same,Potency,[7],61.1 µM (active)
same,Potency,[8],24.3 µM (active)
same,Potency,[9],34.7 µM [inconclusive] (active)
same,Potency,[10],inactive
same,Potency,[11],inactive
same,Potency,[12],inactive
same,Potency,Aromatase (Homo sapiens),54.5 µM (active)
O=C(O)/C=C/C(O)c1ccc(Cl)cc1 (stereo not given),Potency,[2],inactive
same,Potency,[3],inactive
same,Potency,[13],inactive
same,Potency,[4],inactive
same,Potency,[6],inactive
same,Potency,[14],inactive
same,Potency,[7],inactive
same,Potency,[15],inactive
same,Potency,[1],inactive
same,Potency,[10],inactive
same,Potency,[12],inactive
same,Potency,Aromatase (Homo sapiens),inactive
C[C@@H]1O[C@@H](OC[C@H]2O[C@@H](Oc3c(-c4ccc(OCCO)c(OCCO)c4)oc4cc(OCCO)cc(O)c4c3=O)[C@H](O)[C@@H](O)[C@@H]2O)[C@H](O)[C@H](O)[C@H]1O,Potency,[2],inactive
same,Potency,[3],inactive
same,Potency,[13],inactive
same,Potency,[4],inactive
same,Potency,[5],inactive
same,Potency,[6],inactive
same,Potency,[14],inactive
same,Potency,[7],inactive
same,Potency,[15],inactive
same,Potency,[8],inactive
same,Potency,[1],inactive
same,Potency,[10],inactive
same,Potency,[12],inactive
same,Potency,Aromatase (Homo sapiens),inactive
OCCCNc1ccccc1,Potency,[3],inactive
same,Potency,[13],inactive
same,Potency,[14],inactive
same,Potency,[15],inactive
same,Potency,[1],inactive
same,Potency,[9],inactive
same,Potency,[10],inactive
same,Potency,[11],inactive
same,Potency,[16],inactive
same,Potency,[17],inactive
same,Potency,Aromatase (Homo sapiens),inactive
C[C@@H]1O[C@@H]1P(=O)(O)O,Potency,[2],inactive
same,Potency,[3],inactive
same,Potency,[13],inactive
same,Potency,[4],inactive
same,Potency,[5],inactive
same,Potency,[6],inactive
same,Potency,[14],inactive
same,Potency,[7],inactive
same,Potency,[1],inactive
same,Potency,[10],inactive
same,Potency,[12],inactive
same,Potency,Aromatase (Homo sapiens),inactive
CC(=O)N(C)C,Potency,[8],inactive
CCCCCCCC[N+](C)(C)CCCCCCCC,Potency,[18],1.19 µM (active) and 1.06 µM (active)
same,Potency,[13],16.9 µM (active) and 12 µM (active)
same,Potency,[14],21.1 µM (active)
same,Potency,[15],21.1 µM (active)
same,Potency,[8],11.9 µM (active) and 13.3 µM (active)
same,Potency,[11],inactive
same,Potency,[12],inactive
same,Potency,Aromatase (Homo sapiens),29.8 µM (active) and 26.6 µM (active)
Nc1ccc(N)c([N+](=O)[O-])c1,Potency,[15],32.5 µM (active)
same,Potency,[8],inactive
same,Potency,[1],inactive
same,Potency,Aromatase (Homo sapiens),inactive
CC(O)(c1ccc(Cl)cc1)c1ccc(Cl)cc1,Potency,[14],inactive
same,Potency,[1],inactive
same,Potency,[10],inactive
same,Potency,[11],inactive
same,Potency,[16],inactive
same,Potency,[12],inactive
same,Potency,Aromatase (Homo sapiens),61.1 µM (active)
c1ccc2occc2c1,Potency,[14],inactive
same,Potency,[1],inactive
same,Potency,[9],inactive
same,Potency,[11],inactive
same,Potency,[16],inactive
same,Potency,[17],inactive
same,Potency,[12],inactive
same,Potency,Aromatase (Homo sapiens),68.6 µM (active)
CC1=C(/C=C/C(C)=C/C=C/C(C)=C\C(=O)O)C(C)(C)CCC1,Potency,[18],61.3 µM (active)
same,Potency,[3],68.8 µM (active)
same,Potency,[14],inactive
same,Potency,[17],0.244 µM (active)
same,Potency,Aromatase (Homo sapiens),inactive
CC1CCCC(C)N1NC(=O)c1ccc(Cl)c(S(N)(=O)=O)c1 (stereo not given),Potency,[3],inactive
same,Potency,[13],inactive
same,Potency,[14],inactive
same,Potency,[15],inactive
same,Potency,[8],inactive
same,Potency,[1],inactive
same,Potency,[9],inactive
same,Potency,[10],inactive
same,Potency,[11],inactive
same,Potency,[16],inactive
same,Potency,[17],inactive
same,Potency,[12],inactive
same,Potency,Aromatase (Homo sapiens),inactive
CC(=O)Nc1ccc(OC(C)=O)cc1,Potency,[18],inactive
same,Potency,[3],inactive
same,Potency,[13],inactive
same,Potency,[14],inactive
same,Potency,[15],inactive
same,Potency,[8],inactive
same,Potency,[1],inactive
same,Potency,[10],inactive
same,Potency,[12],inactive
CCC(C)(C)c1ccc(CC(C)CN2C[C@@H](C)O[C@@H](C)C2)cc1 (stereo not given in full),Potency,[2],0.841 µM (active)
same,Potency,[3],0.841 µM (active)
same,Potency,[13],inactive
same,Potency,[8],11.9 µM (active)
same,Potency,[11],inactive
same,Potency,[17],29.8 µM (active)
same,Potency,[12],inactive
Nc1cc(Cl)c(NC2=NCCN2)c(Cl)c1,Potency,[2],inactive
same,Potency,[3],inactive
same,Potency,[13],inactive
same,Potency,[14],inactive
same,Potency,[15],inactive
same,Potency,[8],inactive
same,Potency,[1],inactive
same,Potency,[9],inactive
same,Potency,[10],inactive
same,Potency,[11],inactive
same,Potency,[16],inactive
same,Potency,[17],inactive
same,Potency,[12],inactive
same,Potency,Aromatase (Homo sapiens),inactive
C[C@H](O)CN(C)C,Potency,[2],inactive
same,Potency,[3],inactive
same,Potency,[13],inactive
same,Potency,[14],inactive
same,Potency,[8],inactive
same,Potency,[1],inactive
same,Potency,[9],inactive
same,Potency,[10],inactive
same,Potency,[11],inactive
same,Potency,[17],inactive
same,Potency,[12],inactive
same,Potency,Aromatase (Homo sapiens),inactive
CN[C@H](CC(C)C)C(=O)N[C@H]1C(=O)N[C@@H](CC(N)=O)C(=O)N[C@H]2C(=O)N[C@H]3C(=O)N[C@H](C(=O)N[C@@H](C(=O)O)c4cc(O)cc(O)c4-c4cc3ccc4O)[C@H](O)c3ccc(c(Cl)c3)Oc3cc2cc(c3O[C@@H]2O[C@H](CO)[C@@H](O)[C@H](O)[C@H]2O[C@H]2C[C@](C)(N)C(O)[C@H](C)O2)Oc2ccc(cc2Cl)[C@H]1O (stereo not given in full),Potency,[2],inactive
same,Potency,[3],inactive
same,Potency,[13],inactive
same,Potency,[14],inactive
same,Potency,[15],inactive
same,Potency,[8],inactive
same,Potency,[1],inactive
same,Potency,[9],inactive
same,Potency,[10],inactive
same,Potency,[11],inactive
same,Potency,[16],inactive
same,Potency,[17],inactive
same,Potency,[12],inactive
same,Potency,Aromatase (Homo sapiens),inactive
NCC[C@H](O)C(=O)N[C@@H]1C[C@H](N)[C@@H](O[C@H]2O[C@H](CN)CC[C@H]2N)[C@H](O)[C@H]1O[C@H]1O[C@H](CO)[C@@H](O)[C@H](N)[C@H]1O,Potency,[2],inactive
same,Potency,[3],inactive
same,Potency,[13],inactive
same,Potency,[14],inactive
same,Potency,[15],inactive
same,Potency,[8],inactive
same,Potency,[1],inactive
same,Potency,[10],inactive
same,Potency,[12],inactive
same,Potency,Aromatase (Homo sapiens),inactive
